3T3 cytotox: NIH 3T3 cell cytotoxicity; NIH 3T3 viability, CellTiter-Glo ATP luminescence, 48-72 h; 94,000 compounds, 4.3% hits; AID 1345082; Potency, µM (titrated, usually from 96.7 µM), for the others: top-dose activity change, negative = cytotoxicity, hits mostly inhibitors; also: nearly all actives have a fitted effect of over 55% in size
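First NIH 3T3 cells are plated at 400 cells/well; next compound is pinned in; then plates incubate 48 or 72 hr at 37 °C; finally CellTiter-Glo is added and luminescence read after 10 min.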
hNpr1 antagonist: blocks ANP-stimulated signaling of human Npr1 receptor; P16066; HEK293 hNpr1 GloSensor cGMP, ANP-stimulated luminescence; Potency, µM (titrated, usually from 46.3 µM), without a hit: top-dose activity change, negative = inhibition, actives largely listed as inhibitors; 76,000 compounds, 1.6% hits; AID 1347048; calls by dose curve; also: nearly all actives have a fitted effect of over 60% in size
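Compound pre-incubated 30 min at room temperature on GloSensor-loaded HEK293 cells stably carrying hNpr1 and the pGS-40F cGMP biosensor. Stimulation uses hNppA at 0.1 nM final; luminescence is taken at baseline and 20 min post-agonist.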
HEK293 tox: cytotoxic compounds in HEK 293 cells. AID 1345083. 94,000 compounds, 6.6% hits. Potency, µM (highest dose often 115 µM), for the others: top-dose activity change, negative = cytotoxicity, actives largely listed as inhibitors. HEK 293 viability, ATP luminescence (CellTiter-Glo), 48-72 h; also: nearly all actives have a fitted effect of over 60% in size
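Viability of HEK 293 cells, plated at 250 cells/well, was judged by cellular ATP after compound treatment for 48 or 72 hr. Luminescence was imaged 10 min after CellTiter-Glo addition at room temperature.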
FLuc inh: blocks purified firefly luciferase enzyme activity; Potency, µM (titrated, usually from 115 µM), actives largely listed as inhibitors; purified P. pyralis luciferase, luminescence, biochemical; 76,000 compounds, 2.5% hits; P08659; also: nearly all actives have a fitted effect of over 65% in size
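FLuc 10nM, D-luciferin 10uM, ATP 10uM, Mg acetate 10mM, Tris acetate pH 7.5, Tween/BSA; cpd qHTS; enzyme added last; CCD luminescence.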
Numbers without * were called inactive; i = inactive; ? = inconclusive; · = no result given; ! = a repeat was not active; [ ] = remark or other dose. Sampled rows, rich in hits. Any-hit rate of the full collection: about 11%. Unless noted, calls follow the shape of the dose curve; as a rule, active = well fitted curve in the direction sought with a large enough effect; inconclusive = small, poorly fitted or top-dose-only effect, or another doubt; inactive = no such curve, though single readings can be large; an effect the other way counts as inactive or inconclusive. % is scaled to controls: 0 for no effect and ±100 for the full control effect; potency is read from the fitted curve at half-maximal effect.

SMILES | 3T3 cytotox | hNpr1 antagonist | HEK293 tox | FLuc inh
Cc1cc(C)cc(-c2ccc(CN3CCCC(NC(=O)Cc4cccc(Cl)c4)C3)cc2)c1 (stereo not drawn) | ? | · | 25µM* | ·
Cc1ccc(-c2cc(C(=O)NCc3c(C)cc(C)[nH]c3=O)c3c(c2)N(C)CCO3)cc1 | ? | -4%[70.6 µM] | ? | i
COc1ccccc1-c1cc(C(=O)Nc2ccc(C)cc2)nn2cnnc12 | -18% | · | 35µM* | ·
O=C(c1cccs1)N1CCCN(c2cc(-c3ccc(F)cc3)[nH]n2)CC1 | -12% | -10% | ? | i
CNC(=O)c1cc(-c2cnn(C)c2C)cc2c1OCCN2Cc1cccnc1 | 45µM* | 1%[70.6 µM] | -4%[172 µM] | i
Cc1cn2nc(C(=O)NC3CCCCCC3)cc2c(N2CCSCC2)n1 | ? | -2% | 45µM* | i
Cc1ccc(-c2cccc(CN3CCCC(NC(=O)c4cccc(Cl)c4)C3)c2)cc1Cl (stereo not drawn) | -22% | · | -5% | ·
COCCN[C@@H]1C[C@@H]2c3[nH]c4ccccc4c3C[C@@H](C(=O)OC)N2[C@H](c2ccc(F)c(F)c2)C1 | 25µM* | ? | 22µM* | i
Cc1nc(-c2c3n(c(=O)n(CC(=O)Nc4ccc(C)c(F)c4)c2=O)CCCCC3)no1 | ? | -1% | -28% | i
Cc1noc(C)c1[S+](=O)([O-])N1CCC(c2nn(-c3ccccn3)c(=O)[nH]2)CC1 | -11% | · | -4% | ·
CCc1nc(CN(C)C(C(=O)O)c2ccc(C(C)(C)C#N)cc2)no1 (stereo not drawn) | 3% | 0% | ? | i
Cc1ccccc1-c1nc(Cn2ccnc2C(C)C)c(C)o1 | ? | ? | 28µM* | i
CC1(C)[C@H]2CC[C@@H](CNC(=O)c3cccc(Br)c3)[C@@H]1C2 | ? | -2%[70.6 µM] | 100µM* | i
COC1CCN(CC2CCCCCN2C(=O)c2ccc(F)cc2)CC1 (stereo not drawn) | -13% | · | -1% | ·
Cc1nnc2ccc(N3CCC(NC(=O)c4ccccc4F)CC3)nn12 | -20% | · | 3% | ·
COc1ccccc1N1CCN(C(=O)c2ccc3c(c2)C(O)CCCCCN3C)CC1 (stereo not drawn) | ? | -18% | 45µM* | i
CN(C)C(=O)C1CCN(Cc2ccccc2-c2ccccc2F)CC1 | ? | · | -5% | ·
COc1ccc(-c2nc(C3CC3)nc3c2CN([S+](=O)([O-])c2ccccc2)CC3)cc1 | 18µM* | · | 2% | ·
O=C(Cc1ccc(N(Cc2ccc(F)cc2)C(=O)c2ccco2)cc1)Nc1ccc(F)cc1 | 32µM* | -3% | ? | i
O=C([C@@H]1C[C@H](F)CN1C(=O)Nc1cccc(C(F)(F)F)c1)N1CCc2ccccc2C1 | 22µM* | 0% | 32µM* | i
Cn1ncc2c(C(=O)N3CCN(c4ncccn4)CC3)cc(-c3ccccc3C(F)(F)F)nc21 | -29% | · | ? | ·
C[S+](=O)([O-])CCn1ncc2cc(OCC3CCN(Cc4ccccc4)CC3)ccc21 | ? | 6%[70.6 µM] | ? | i
CC(C)NC(=O)Cc1ccc(N(Cc2ccc(F)cc2)C(=O)c2ccco2)cc1 | -15% | 0% | -15% | i
CC1(C(=O)N2CCC(c3ccccc3)CC2)COCc2cnc(Nc3ccccc3)nc21 (stereo not drawn) | 45µM* | ? | 63µM* | i
COCCOc1ncccc1-c1noc([C@@H]2CCCN2Cc2ccc(OC)cc2)n1 | -15%[174 µM] | 3%[70.6 µM] | 100µM* | i
SMILES | 3T3 cytotox | hNpr1 antagonist | HEK293 tox | FLuc inh
Cc1ccc(Nc2ccnc(N3CCCC(C(=O)NCC(F)F)C3)n2)cc1 (stereo not drawn) | 40µM* | · | 45µM* | ·
CC#CCn1cc2c3c(cccc31)[C@H](CC(C)C)N[C@H](C(=O)NC(C)C)C2 | 71µM* | -2%[70.6 µM] | 50µM* | i
Cc1ccc(OCc2nc(C3CCN(S(=O)(=O)Cc4ccccc4F)C3)no2)cc1 (stereo not drawn) | ? | ? | 25µM* | i
c1cc(-c2cc(-c3ccc4cn[nH]c4c3)cn3cncc23)ccn1 | 18µM* | -2%[70.6 µM] | 63µM* | i
O=C(Nc1ccc(F)cc1)c1cc(-c2ccc[nH]2)n[nH]1 | -28% | -3% | -23% | 5µM*
COC(=O)CN1Cc2cc(F)ccc2N(CC(O)COc2ccc(OC)cc2)CCC1=O (stereo not drawn) | ? | · | -17% | ·
O=c1n(-c2ccc(C(F)(F)F)cc2)nc2n1CCN(Cc1ccc(C(F)(F)F)cc1)C2 | ? | ? | 35µM*! | i
COC[C@@H]1CNC[C@H]1c1nc(C)no1 | -7% | -4% | 89µM* | i
O=C(c1cc(-c2ccccc2)n[nH]1)N1CCC(N2CC3CC(C2)[C@H]2CCCC(=O)N2C3)CC1 (stereo partly drawn) | i | 5% | 2% | i
Cn1cnc(CN2CCNc3cc(Nc4ccccc4)ncc3C2)c1 | ? | 10%[70.6 µM] | ? | i
CCC(=O)N1CCN(c2nc3c(s2)CC(C(=O)Nc2ccc(F)cc2)CC3)CC1 (stereo not drawn) | 32µM* | ? | 13µM* | i
Cc1ccc(C2Cn3cnc(C(=O)N4CCC(C(=O)NCc5ccccc5)CC4)c3CO2)cc1 (stereo not drawn) | -13% | -11% | ? | 40µM*
N#Cc1ccc(C(=O)N[C@@H]2CN(Cc3ccccc3)C[C@H]2CO)cc1 | 14µM* | 2% | ? | i
O=C(c1nc2cccnc2n(Cc2ccccc2)c1=O)N1CCCC1 | -15%[138 µM] | · | -6%[172 µM] | ·
Cc1noc(-c2cn(C3CCN(C(=O)C4(c5ccccc5)CC4)CC3)nn2)n1 | -37% | 0% | -10% | i
COc1ccc(CN2CC(CNc3ccccc3)C3(C2)CN(c2ccccc2)C3)cc1O (stereo not drawn) | 28µM* | -8%[70.6 µM] | 40µM* | i
O=c1n(-c2cccc(Cl)c2)nc2n1CCN(Cc1ccc(F)cc1)C2 | ? | -22% | ? | ?
COCC(=O)N1CCCC(C(=O)N2CCC(c3ccccc3)CC2)C1 (stereo not drawn) | -15%[138 µM] | · | -8%[172 µM] | ·
NCc1ccccc1-c1ccc(OC(F)(F)F)cc1 | ? | · | 56µM* | ·
O=S(=O)(c1ccccc1Cl)N1CCCC(CO)(Cc2cccc(Cl)c2)C1 (stereo not drawn) | ? | -27% | 25µM* | i
COCc1nnc(NC(=O)C2c3ccccc3C(=O)N(CC(C)C)C23CCCCC3)s1 (stereo not drawn) | 3% | 3% | 11% | i
Cc1nn(-c2ccc(F)cc2)c(Oc2ccccc2)c1CCC(=O)N1CCOCC1 | ? | -16% | ? | i
CN(C)c1ccc(NC(=O)c2cc(-c3ccccc3C(F)(F)F)nc3c2cnn3C)cc1 | ? | · | 25µM* | ·
O=C(Nc1cccc(Br)c1)c1cnc(-c2ccccc2)nc1-c1ccncc1 | ? | ? | 40µM* | i
COc1ccccc1-c1cccc(CN2CCC(NC(C)=O)CC2)c1 | ? | · | -26% | ·

Screens: PubChem, National Center for Advancing Translational Sciences (NCATS)
